Source: paper PMC12136788
Where a chain is given by its changes, count along the chain named. Over roughly 5,800 sequences, “enrichment r” has its median near 0.54; the highest 2% begin near 16. What follows is part of a selection rich in the highest values, with near analogues and random picks from the rest.

B1: chr11:70485313:70487720:-|CDS|ENSG00000162105|control|control|control (ssRNA)
RNA: GGGAGUUCUACAGUCCGACGAUCUGGGGCGACGUCACAGAGAUCAAAAGCCCGAUUCUCUCAGGCCCAAAGGCAAACGUUAUUAGUGAAUUGAACUCUAUCCUACAGCAAAUGAACCGAGAGAAAUUGGCAAAGCCGGGGGAACAACAGAGGAUUGAGCAUCA
B2: chr12:66123492:66123593:-|3pUTR|ENSG00000139233|msi1|FALSE|unique (ssRNA)
RNA: GGGAGUUCUACAGUCCGACGAUCAUGCUACCCAAUAUCCAGUUAUAAUCAGGCCUCAACGUUCUGUCAGGUAUUAAUAUGGUUAGAAUUGUUCUUACAACUGGUAAUUAUAGUCAAUAGAGAUAAAACAGAUGAUGUACUGACCAACAGAGGAUUGAGCAUCA
B3: ENSG00000154556:stop:overlap|stop_codon|ENSG00000154556|stop_codon|NA|stop_codon (ssRNA)
RNA: GGGAGUUCUACAGUCCGACGAUCCUUCUUCCCCAUCAAGAGCAAAAGUUACUCAGGGCUCAACGGCAACCCCUCCAGUGAGUUAGAUUACUGUAGCACUUACAGACAGCACUUGGAUGUCCCUCGGGACUCACCAAGAGCCAUCAACAGAGGAUUGAGCAUCA
B4: chr11:613205:613595:-|three_prime_utr|ENSG00000185507|control|control|control (ssRNA)
RNA: GGGAGUUCUACAGUCCGACGAUCCUGCACGUUCCUAUACGGCCCCCCAGACCCAGCUGUCCGGGCCACAGACCCCCAGCAGGUAGCAUUCCCCAGCCCUGCCGAGCUCCCGGACCAGAAGCAGCUGCGCUACACGGAGGAACUCAACAGAGGAUUGAGCAUCA
B5: chr16:66721972:66722075:-|3pUTR|ENSG00000135720|unk|FALSE|unique (ssRNA)
RNA: GGGAGUUCUACAGUCCGACGAUCUUUUUAAUUCAGUUUUUUAAAAAAACAAAUGUAUUGUGGCUUCCAGUUACCAGGUUGUCUAGGUAAUGACAGUAAACUGACUGUAGAAUGAUAAUUGUGGUAUAGUGACCAAUAGAUGCCCAACAGAGGAUUGAGCAUCA
B6: chr19:18196783:18197469:-|three_prime_utr|ENSG00000105649|control|control|control (ssRNA)
RNA: GGGAGUUCUACAGUCCGACGAUCACUACCCGGGCCUGACCCGGCCCCUACCAGCCACGGGCACAAGACCCCUGCUCCUGACUUAGCCCGUCACCCUUAUUUAUUAUUGUAGCUAUUUAUUUAUUUAUUGAAGAUGUCCCCCAGCAACAGAGGAUUGAGCAUCA
B7: chr19:38730201:38730298:+|3pUTR|ENSG00000130402|msi1_unk|total|mutant (ssRNA)
RNA: GGGAGUUCUACAGUCCGACGAUCCAGAGAAUUACUAUUUACUUUAUUAACUUACGGAUUUAUUAUAUAAAUAUAUAUUCACCCCGCAACAUAUCUCUGCCGUCUCUCCUGCUCUCAUAAUGAAGACACCGCCGAUUCUCUGCCCAACAGAGGAUUGAGCAUCA
B8: chr12:66123492:66123593:-|3pUTR|ENSG00000139233|msi1|total|mutant (ssRNA)
RNA: B2 RNA with U83C, A84C, U110C, A111C, U117C, A118C
B9: chr19:38730201:38730298:+|3pUTR|ENSG00000130402|msi1_unk|FALSE|overlapping (ssRNA)
RNA: B7 RNA with C83U, C84A, C128U, C129A
B10: chr7:20410151:20410448:+|3pUTR|ENSG00000105855|msi1|total|mutant (ssRNA)
RNA: GGGAGUUCUACAGUCCGACGAUCACCCGUGUCGUUGCCGCACUUUACUGUAAUAUAUAACUUAUUCCGAUCAGCACCGAAUGCCGAUCCUCUGAAGAGCACUGAUUACACUUUACAGGUACCUGUUAUCCCUACGCUUCCCAGCAACAGAGGAUUGAGCAUCA
B11: chr3:58425360:58425463:+|3pUTR|ENSG00000168297|unk|FALSE|unique (ssRNA)
RNA: GGGAGUUCUACAGUCCGACGAUCAGACAGCUCCUAGAAACAUUCCUCUUACAGUUCAUUUCUCUAAAGCAUUUUCUGAUUCUUAGAUAACUCCAAUUUUUGCUACCUUUAUCUUAGACAUUAACACUAUAGCCCAAAGCAUAGCAACAGAGGAUUGAGCAUCA
B12: chr4:56461171:56461272:+|3pUTR|ENSG00000128050|msi1|FALSE|bound_elsewhere (ssRNA)
RNA: GGGAGUUCUACAGUCCGACGAUCCUUCUGUAACCACAGUGACUACAAGUAGUUCUUUCUCUAUUGAAUUAUUAGGUCCAGAAUAGAAGAUGUCAUUGUACACUUUAUUUCCCUCACACUGUGUUAUGCUCUGAUGUGCUAUGCCAACAGAGGAUUGAGCAUCA
B13: chr7:20410151:20410448:+|3pUTR|ENSG00000105855|msi1|FALSE|unique (ssRNA)
RNA: B10 RNA with C26U, C27A, C37U, C38A, C66U, C67A, C76U, C77A, C83U, C84A
B14: ENSG00000115216:stop:overlap|stop_codon|ENSG00000115216|stop_codon|NA|stop_codon (ssRNA)
RNA: GGGAGUUCUACAGUCCGACGAUCACAAGUUCAAUUUUGCCAGGAACAGUACCCUCAACUCAGCCGCUGUCACCGUCUCCUCUUAGAGCUCACUCGGGCCAGGCCCUGAUCUGCGCUGUGGCUGUCCCUGGACGUGCUGCAGCCCAACAGAGGAUUGAGCAUCA

target: MSI1 full-length (mouse, UniProt Q61474 1-362); assay: nsRBNS (natural sequence RNA bind-n-seq); RBNS binding buffer (assumed for nsRBNS): 25 mM Tris pH 7.5, 150 mM KCl, 3 mM MgCl2, 0.01% Triton X-100, 500 ug/ml BSA, 20 U/ml SUPERase-In, 4 C; UNK is unkempt and MSI1 is Musashi-1; names of the RNAs are library labels; protein concentration not given here; high values mean tight binding
Sequence (Q61474 whole entry): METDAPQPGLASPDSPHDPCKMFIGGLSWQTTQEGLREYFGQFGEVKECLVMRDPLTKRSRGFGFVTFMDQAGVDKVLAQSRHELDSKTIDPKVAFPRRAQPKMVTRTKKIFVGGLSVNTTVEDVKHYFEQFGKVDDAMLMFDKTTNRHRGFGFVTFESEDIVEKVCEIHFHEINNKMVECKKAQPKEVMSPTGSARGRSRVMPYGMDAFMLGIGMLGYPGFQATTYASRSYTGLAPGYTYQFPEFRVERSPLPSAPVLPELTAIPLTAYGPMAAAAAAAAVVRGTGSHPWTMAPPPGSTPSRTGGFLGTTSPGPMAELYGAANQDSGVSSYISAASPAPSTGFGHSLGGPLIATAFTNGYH

Binder | binding signal [enrichment R]
B1 | 0.762
B2 | 17.7
B3 | 0.595
B4 | 0.649
B5 | 9.43
B6 | 48.8
B7 | 5.81
B8 | 0.303
B9 | 39.3
B10 | 0.529
B11 | 8.08
B12 | 1.03
B13 | 16.1
B14 | 0.763
